Results filed as inconclusive are left out. Calls of active or inactive are those of the source. Unless noted, the call rests on the fitted dose curve; in most records, active means well fitted curve in the direction sought with a large enough effect in the repeat runs; inconclusive means weak or mixed curves; inactive means no such curve, though single readings can be large; an effect the other way counts as inactive or inconclusive.
Columns and labels:
[1] = qHTS assay to test for compound auto fluorescence at 535 nm (green) in HEK293 cells (AID 720680)
[2] = qHTS assay to test for compound auto fluorescence at 460 nm (blue) in HEK293 cell free culture (AID 720681)
How it was run: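 Test compounds were pinned into cell-free culture medium (DMEM with 10% FBS) and fluorescence was read directly at Ex/Em 405/460 nm. Signals were expressed as fluorescence equivalents of triamterene, with DMSO vehicle as control.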

[3] = qHTS assay to test for compound auto fluorescence at 535 nm (green) in HEK293 cell free culture (AID 720682)
How it was run: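 Intrinsic compound fluorescence is measured in culture medium containing 10% FBS, with excitation at 485 nm and detection at 535 nm, referenced to fluorescein.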

[4] = qHTS assay to test for compound auto fluorescence at 590 nm (red) in HEK293 cell free culture (AID 720683)
How it was run: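 Tox21 10K library compounds were pinned into cell-free DMEM with 10% FBS and fluorescence was read at excitation 540 nm. Activity is expressed as Rose Bengal sodium equivalency.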

[5] = qHTS assay to test for compound auto fluorescence at 590 nm (red) in HepG2 cell free culture (AID 720684)
How it was run: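 Readout: intrinsic compound fluorescence at 590 nm emission after 540 nm excitation, scaled to Rose Bengal sodium. Matrix was cell-free MEM with 10% FBS; DMSO vehicle wells served as control.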

[6] = qHTS assay to test for compound auto fluorescence at 460 nm (blue) in HepG2 cell free culture (AID 720685)
How it was run: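 Cell-free plates of MEM plus 10% FBS received 23 nL compound or DMSO vehicle; blue-channel (405/460 nm) intensity scored against triamterene as reference fluorophore.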

[7] = qHTS assay to test for compound auto fluorescence at 535 nm (green) in HepG2 cell free culture (AID 720686)
[8] = qHTS assay to test for compound auto fluorescence at 460 nm (blue) in HepG2 cells (AID 720687)
How it was run: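 Cells (2,000/well in MEM with 10% FBS) attached overnight at 37 C, then were exposed to compound or DMSO for 1 hr at 37 C, 5% CO2. Fluorescence read at Ex/Em 405/460 nm, expressed as triamterene-equivalent signal.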

[9] = qHTS assay to identify small molecule antagonists of the glucocorticoid receptor (GR) signaling pathway - cell viability counter screen (AID 720693); further: nearly all actives have a fitted effect of over 55% in size
[10] = qHTS assay for identifying genotoxic compounds that show differential cytotoxicity against isogenic chicken DT40 cell lines with known DNA damage response pathways - wild type cell line (AID 743012); further: nearly all actives have a fitted effect of over 60% in size; further: potency means the concentration at half of the fitted maximal effect
How it was run: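 Luminescent ATP viability signal (CellTiter-Glo, 30 min RT) recorded after wild type DT40 cells were incubated with compounds for 40 h at 37 C/5% CO2.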

[11] = qHTS assay for identifying genotoxic compounds that show differential cytotoxicity against isogenic chicken DT40 cell lines with known DNA damage response pathways - Rad54/Ku70 mutant cell line (AID 743015); further: nearly all actives have a fitted effect of over 60% in size; further: potency means the concentration at half of the fitted maximal effect
[12] = qHTS assay to identify small molecule antagonists of the androgen receptor (AR) signaling pathway - cell viability counter screen (AID 743033; further: nearly all actives have a fitted effect of over 45% in size)
[13] = qHTS assay to identify small molecule antagonists of the androgen receptor (AR) signaling pathway using the MDA cell line - cell viability counter screen (AID 743041; further: nearly all actives have a fitted effect of over 45% in size)
How it was run: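 qHTS viability read-out; MDA-kb2 AR-luc; R1881-stimulated; 16 h exposure at 37C, 0% CO2; CellTiter-Fluor, 30 min; fluorescence intensity.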

[14] = qHTS assay to identify small molecule antagonists of the thyroid receptor (TR) signaling pathway - cell viability counter screen (AID 743064); further: nearly all actives have a fitted effect of over 50% in size
How it was run: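 Same-well viability check: GH3.TRE-Luc cells stimulated with 1 nM T3 alongside test compound for 23.5 h, followed by CellTiter-Fluor fluorescence.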

[15] = biological target: Glucocorticoid receptor (Homo sapiens) (UniProt P04150); experiment: qHTS assay to identify small molecule agonists of the glucocorticoid receptor (GR) signaling pathway (AID 720691; active means well fitted activation curve with a large enough effect in the signal ratio in the repeat runs, not every such curve was filed as active; the % refers to the signal ratio)
How it was run: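 Cells: GR-bla HeLa, endogenous GR with stably integrated GRE-beta-lactamase reporter. Treatment 18 h, 37 C, compounds delivered in DMSO. Detection via LiveBLAzer B/G FRET substrate, 2 h RT, fluorescence intensity.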

[16] = biological target: Glucocorticoid receptor (Homo sapiens) (UniProt P04150); experiment: qHTS assay to identify small molecule antagonists of the glucocorticoid receptor (GR) signaling pathway (AID 720692; active means well fitted inhibition curve with a large enough effect in the signal ratio in the repeat runs, not every such curve was filed as active; the % refers to the signal ratio)
How it was run: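 Quantitative HTS in antagonist format: HeLa cells expressing endogenous GR and a stably integrated GRE-bla reporter, stimulated with 5 nM dexamethasone (final) alongside test compounds for 18 h.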

[17] = qHTS assay for identifying genotoxic compounds that show differential cytotoxicity against isogenic chicken DT40 cell lines with known DNA damage response pathways - Rev3 mutant cell line (AID 743014); further: nearly all actives have a fitted effect of over 55% in size; further: potency means the concentration at half of the fitted maximal effect
[18] = biological target: Androgen receptor (Homo sapiens) (UniProt P10275); experiment: qHTS assay to identify small molecule antagonists of the androgen receptor (AR) signaling pathway (AID 743035; active means well fitted inhibition curve with a large enough effect in the signal ratio in the repeat runs, not every such curve was filed as active; the % refers to the signal ratio)
How it was run: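 Quantitative HTS of the Tox21 10K library used HEK293 AR-UAS-bla cells stimulated with R1881 alongside compound for 16 h at 37C, followed by beta-lactamase FRET detection (LiveBLAzer B/G, 2 h, RT).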

[19] = biological target: Androgen receptor (Homo sapiens) (UniProt P10275); experiment: qHTS assay to identify small molecule agonists of the androgen receptor (AR) signaling pathway using the MDA cell line (AID 743040; further: nearly all actives have a fitted effect of over 20% in size)
How it was run: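 Agonist activity is measured as luciferase luminescence in human MDA-kb2 cells whose MMTV reporter responds to both AR and GR. Compounds in DMSO incubate 16 h at 37C, 0% CO2, and ONE-Glo is read after 30 min.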

[20] = biological target: Androgen receptor (Homo sapiens) (UniProt P10275); experiment: qHTS assay to identify small molecule antagonists of the androgen receptor (AR) signaling pathway using the MDA cell line (AID 743042; further: nearly all actives have a fitted effect of over 55% in size)
How it was run: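 MDA-kb2 cells (human breast carcinoma, stably carrying an MMTV-luciferase reporter responsive to AR and GR) were plated at 3,000 cells/well and preincubated 5 hr at 37C, then given compound plus R1881 agonist for 16 h. ONE-Glo luminescence was read.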
On the % scale 0 is the no-effect control and ±100 the full control effect.

Glucocorticoid receptor (Homo sapiens), sequence (P04150 whole entry, looked up): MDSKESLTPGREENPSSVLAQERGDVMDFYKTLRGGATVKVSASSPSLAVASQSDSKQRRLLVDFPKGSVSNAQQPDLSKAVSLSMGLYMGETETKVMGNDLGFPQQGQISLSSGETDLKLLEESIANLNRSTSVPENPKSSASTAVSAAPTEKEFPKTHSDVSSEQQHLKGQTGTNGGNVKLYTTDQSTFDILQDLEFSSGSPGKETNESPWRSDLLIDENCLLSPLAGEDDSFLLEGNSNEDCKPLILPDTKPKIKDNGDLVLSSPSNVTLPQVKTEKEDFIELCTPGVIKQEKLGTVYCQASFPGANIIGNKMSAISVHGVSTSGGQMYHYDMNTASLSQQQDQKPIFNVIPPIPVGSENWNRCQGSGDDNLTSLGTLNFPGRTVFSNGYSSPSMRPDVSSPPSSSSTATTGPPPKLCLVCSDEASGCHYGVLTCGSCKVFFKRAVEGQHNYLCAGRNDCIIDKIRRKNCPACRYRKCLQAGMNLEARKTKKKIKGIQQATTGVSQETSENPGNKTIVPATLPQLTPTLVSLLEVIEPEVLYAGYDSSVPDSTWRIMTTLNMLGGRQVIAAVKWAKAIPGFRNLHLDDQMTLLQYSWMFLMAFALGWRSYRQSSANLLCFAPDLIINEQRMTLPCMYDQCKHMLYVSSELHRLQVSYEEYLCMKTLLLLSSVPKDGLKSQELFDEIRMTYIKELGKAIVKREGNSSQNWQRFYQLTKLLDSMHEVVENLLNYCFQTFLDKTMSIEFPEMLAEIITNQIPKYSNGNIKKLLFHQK
Androgen receptor (Homo sapiens), sequence (P10275 whole entry, looked up): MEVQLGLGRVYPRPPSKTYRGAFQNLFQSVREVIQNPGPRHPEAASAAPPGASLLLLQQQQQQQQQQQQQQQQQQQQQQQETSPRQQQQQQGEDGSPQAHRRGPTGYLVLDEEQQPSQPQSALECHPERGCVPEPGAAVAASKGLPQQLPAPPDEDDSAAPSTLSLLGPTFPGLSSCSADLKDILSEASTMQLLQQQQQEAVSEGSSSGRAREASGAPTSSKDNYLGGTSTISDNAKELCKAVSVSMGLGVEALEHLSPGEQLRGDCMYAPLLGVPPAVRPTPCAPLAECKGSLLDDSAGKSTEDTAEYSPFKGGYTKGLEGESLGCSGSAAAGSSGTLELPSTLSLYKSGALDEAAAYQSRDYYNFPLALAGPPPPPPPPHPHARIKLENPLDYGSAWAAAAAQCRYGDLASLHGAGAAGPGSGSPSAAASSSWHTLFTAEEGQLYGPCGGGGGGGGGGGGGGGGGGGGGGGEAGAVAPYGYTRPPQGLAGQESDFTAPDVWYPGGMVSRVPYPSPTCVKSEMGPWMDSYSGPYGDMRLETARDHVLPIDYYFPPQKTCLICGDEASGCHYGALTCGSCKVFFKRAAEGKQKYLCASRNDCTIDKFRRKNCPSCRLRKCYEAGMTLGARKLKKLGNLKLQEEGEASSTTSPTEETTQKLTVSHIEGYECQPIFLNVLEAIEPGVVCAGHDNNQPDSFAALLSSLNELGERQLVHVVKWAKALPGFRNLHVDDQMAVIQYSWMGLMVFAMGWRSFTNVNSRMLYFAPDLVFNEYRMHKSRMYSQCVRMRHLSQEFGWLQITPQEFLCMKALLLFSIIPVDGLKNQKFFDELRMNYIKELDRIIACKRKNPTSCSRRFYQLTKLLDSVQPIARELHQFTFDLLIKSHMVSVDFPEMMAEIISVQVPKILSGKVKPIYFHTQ

OCCCCCO
inactive: outcome [1] | outcome [2] | outcome [3] | outcome [4] | outcome [5] | outcome [6] | outcome [7] | outcome [8] | outcome [9] | Potency [10] | Potency [11] | outcome [12] | Potency [13] | Potency [14]

Cc1ccnc(NS(=O)(=O)c2ccc(N)cc2)n1
inactive: fluorescence, % of fluorescein [1] -0.0062% [at 18.6 µM] | fluorescence, % of fluorescent control [2] -0.0731% [at 18.6 µM] | activity change [3] 0.0378% [at 18.6 µM] | fluorescence, % of fluorescent control [4] -0.145% [at 18.6 µM] | fluorescence, % of Rose Bengal [5] 0.0665% [at 18.6 µM] | fluorescence, % of fluorescein control [7] 0.0314% [at 18.6 µM] | fluorescence, % of fluorescent control [8] -0.0164% [at 18.6 µM] | Potency [15] | Potency [16] | outcome [9] | Potency [10] | Potency [11] | outcome [12] | Potency [13]

O=C(O)CNC(=O)c1ccccc1
inactive: outcome [1] | outcome [2] | outcome [3] | outcome [5] | outcome [6] | outcome [7] | outcome [8] | Potency [15] | outcome [9] | Potency [10] | Potency [17] | Potency [11] | outcome [12] | Potency [13] | Potency [14]

Cc1ccc(C(=O)c2ccccc2)cc1
active: Potency [10] 61.1 µM | Potency [17] 54.5 µM | Potency [11] 68.6 µM
inactive: outcome [1] | outcome [2] | outcome [3] | outcome [5] | outcome [6] | outcome [7] | outcome [8] | Potency [15] | Potency [16] | outcome [9] | outcome [12] | Potency [18] | Potency [19] | Potency [13] | outcome [20]

C=COC(=O)C(C)(CC)CCC(C)C (stereo not given)
inactive: outcome [1] | outcome [2] | outcome [3] | outcome [5] | outcome [7] | outcome [8] | Potency [15] | outcome [9] | Potency [10] | Potency [17] | Potency [11] | outcome [12] | Potency [13] | Potency [14]

C=C(C)C(=O)OCCOCCOCCOCCOC(=O)C(=C)C
inactive: outcome [1] | outcome [2] | outcome [3] | outcome [5] | outcome [6] | outcome [7] | outcome [8] | outcome [9] | outcome [12] | Potency [14]

CCCC[N+](C)(CCCC)CCCC
inactive: outcome [1] | outcome [2] | outcome [3] | outcome [5] | outcome [7] | outcome [8] | Potency [15] | Potency [16] | outcome [9] | Potency [17] | outcome [12] | Potency [13] | Potency [14]

CC1(C)[C@@H]2CC[C@@]1(C)[C@H](O)C2
inactive: outcome [1] | outcome [2] | outcome [3] | outcome [5] | outcome [6] | outcome [7] | outcome [8] | Potency [16] | outcome [9] | Potency [10] | Potency [17] | Potency [11] | outcome [12] | Potency [13] | Potency [14]

CC(C)C(=O)OC(=O)C(C)C
inactive: outcome [1] | outcome [2] | outcome [3] | outcome [5] | outcome [6] | outcome [7] | outcome [8] | Potency [16] | outcome [9] | Potency [10] | Potency [17] | Potency [11] | outcome [12] | Potency [14]

c1ccc2sc(SN3CCOCC3)nc2c1
inactive: outcome [1] | outcome [2] | outcome [3] | outcome [5] | outcome [6] | outcome [7] | outcome [8] | Potency [15] | Potency [16] | outcome [9] | Potency [17] | outcome [12] | Potency [13]

CC1=CCC(O)(C(C)C)CC1 (stereo not given)
inactive: outcome [1] | outcome [2] | outcome [3] | outcome [5] | outcome [6] | outcome [7] | outcome [8] | Potency [15] | Potency [16] | outcome [9] | Potency [10] | Potency [11] | outcome [12] | Potency [14]

CCCCN1C=CN(C)C1
inactive: fluorescence, % of fluorescein [1] -0.0653% [at 18.6 µM] | fluorescence, % of fluorescent control [2] -0.116% [at 18.6 µM] | activity change [3] 0.0078% [at 18.6 µM] | fluorescence, % of Rose Bengal [5] 0.057% [at 18.6 µM] | fluorescence, % of fluorescent control [6] -0.0433% [at 18.6 µM] | fluorescence, % of fluorescein control [7] -0.069% [at 18.6 µM] | fluorescence, % of fluorescent control [8] 0.0295% [at 18.6 µM] | Potency [15] | Potency [16] | outcome [9] | Potency [10] | Potency [17] | Potency [11] | outcome [12] | Potency [13] | Potency [14]

COc1ccc2cc1Oc1cc3c(cc1OC)CC[N+](C)(C)[C@H]3Cc1ccc(cc1)Oc1c(OC)c(OC)cc3c1[C@@H](C2)[N+](C)(C)CC3
inactive: outcome [1] | outcome [2] | outcome [3] | outcome [5] | outcome [6] | outcome [7] | outcome [8] | Potency [15] | Potency [16] | outcome [9] | Potency [10] | Potency [11] | outcome [12]

N[C@@H](CCC(=O)O)C(=O)O
inactive: outcome [1] | outcome [2] | outcome [3] | outcome [5] | outcome [7] | outcome [8] | Potency [16] | outcome [9] | Potency [10] | Potency [17] | Potency [11] | outcome [12] | Potency [13]

COc1c(N2CCNC(C)C2)c(F)cc2c(=O)c(C(=O)O)cn(C3CC3)c12 (stereo not given)
inactive: outcome [1] | outcome [2] | outcome [3] | outcome [5] | outcome [7] | outcome [8] | Potency [16] | outcome [9] | Potency [10] | Potency [17] | Potency [11] | outcome [12] | Potency [13] | Potency [14]

Source: PubChem BioAssay (Tox21)
